About 14,000 (4.5%) of roughly 310,000 compounds showed an effect of 50% or more. The effect is printed as a negative number. Many of the other results were omitted from the sample, so strong results are more common in it than they were.
molecular target: human ether-à-go-go-related gene (hERG) potassium channel (human, UniProt Q12809); assay: primary screen, population patch clamp on CHO cells stably expressing hERG; higher = less effect of the substance
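Also: peak tail current of the secondary pulse compared with the same well before compound.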

Sequence of human ether-à-go-go-related gene (hERG) potassium channel (Q12809 whole entry, looked up): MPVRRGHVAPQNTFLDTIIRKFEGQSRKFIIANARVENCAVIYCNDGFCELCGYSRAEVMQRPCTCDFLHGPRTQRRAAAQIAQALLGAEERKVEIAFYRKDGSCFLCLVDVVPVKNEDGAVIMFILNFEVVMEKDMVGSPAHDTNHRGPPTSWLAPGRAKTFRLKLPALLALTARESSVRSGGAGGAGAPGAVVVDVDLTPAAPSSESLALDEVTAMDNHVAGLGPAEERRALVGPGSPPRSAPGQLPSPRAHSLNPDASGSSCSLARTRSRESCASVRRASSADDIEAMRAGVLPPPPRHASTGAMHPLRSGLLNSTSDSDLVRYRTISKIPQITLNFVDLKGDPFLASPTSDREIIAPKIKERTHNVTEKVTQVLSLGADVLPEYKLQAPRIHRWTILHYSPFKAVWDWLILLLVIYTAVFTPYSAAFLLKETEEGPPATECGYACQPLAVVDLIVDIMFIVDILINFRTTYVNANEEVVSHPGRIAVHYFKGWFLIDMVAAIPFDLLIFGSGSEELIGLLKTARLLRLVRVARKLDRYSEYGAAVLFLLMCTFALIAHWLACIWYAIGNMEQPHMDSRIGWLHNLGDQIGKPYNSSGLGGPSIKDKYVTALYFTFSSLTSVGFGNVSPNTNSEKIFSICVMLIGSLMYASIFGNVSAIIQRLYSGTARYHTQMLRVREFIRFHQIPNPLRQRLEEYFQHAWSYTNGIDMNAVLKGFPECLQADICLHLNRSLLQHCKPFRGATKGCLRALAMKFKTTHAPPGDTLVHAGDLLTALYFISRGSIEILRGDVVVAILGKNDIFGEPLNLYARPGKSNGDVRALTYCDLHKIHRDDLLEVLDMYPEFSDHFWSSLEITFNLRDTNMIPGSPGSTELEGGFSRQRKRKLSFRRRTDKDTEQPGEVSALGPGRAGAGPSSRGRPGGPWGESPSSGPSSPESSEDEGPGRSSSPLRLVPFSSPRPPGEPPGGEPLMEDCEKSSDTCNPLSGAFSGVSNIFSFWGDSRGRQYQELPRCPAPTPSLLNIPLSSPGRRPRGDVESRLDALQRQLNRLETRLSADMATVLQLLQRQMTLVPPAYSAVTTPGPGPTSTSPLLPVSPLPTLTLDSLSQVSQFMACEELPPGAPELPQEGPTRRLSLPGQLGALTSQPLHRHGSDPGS

Row | Structure (SMILES) | hERG current change (%, negative = inhibition) at 10uM
1 | Cc1ccc(C(=O)NC(=S)NNC(=O)COc2ccccc2C)cc1 | 15.3%
2 | Nc1ccc(-n2nncc2-c2ccc(Cl)cc2)cc1 | -35.9%
3 | Cc1ccc(-c2c[n+](CC(=O)OCc3ccccc3)c3n2CCC3)cc1.[Br-] | -56.3%
4 | O=C(NCc1cccnc1)/C(=C/c1ccc(-c2cccc(C(F)(F)F)c2)o1)NC(=O)c1ccccc1 | -74.1%
5 | O=C(NCc1ccc2c(c1)OCO2)C1CC(=O)N(c2ccc(F)cc2)C1 (stereo not drawn) | -29.9%
6 | Cl.OC(CN1CCNCC1)Cn1c2ccccc2c2ccccc21 (stereo not drawn) | -6.23%
7 | CC(C)C1Oc2ccccc2N(CC(=O)N(C)C2CCCCC2)C1=O (stereo not drawn) | -10.1%
8 | O=C(NC(=S)Nc1ccc2[nH]c(=O)[nH]c2c1)c1ccccc1[N+](=O)[O-] | -8.83%
9 | Cc1ccc(OCC(=O)N2CCN(C(=O)Cc3ccccc3)CC2)cc1 | -38.4%
10 | CCc1nc(SCc2ccccn2)c2c(=O)n(C)c(=O)n(C)c2n1 | 0.896%
11 | O=C(CN1CCCCCCC1)N/N=C/c1ccc([N+](=O)[O-])o1 | -52.1%
12 | O=C(CN1C(=O)NC2(CCCCCCC2)C1=O)Nc1ccc(Br)cc1 | 5.19%
13 | CCOC(=O)c1ccc(NC(=S)NCCCN2CCCCC2)cc1 | -42%
14 | Cc1ccc(S(=O)(=O)N2CCC(C(=O)OCC(=O)NCCc3ccccc3)CC2)cc1C | -8.07%
15 | COc1ccc2c(c1OC)C(=O)OC2c1c(O)n(C2CCCCC2)c(=O)[nH]c1=O (stereo not drawn) | -68.8%
16 | COc1cccc(OCC(O)CN2CCN(c3ncccn3)CC2)c1.Cl (stereo not drawn) | -11%
17 | Cc1ccc(CN2CCCC(C(=O)c3cccc(C(F)(F)F)c3)C2)o1 (stereo not drawn) | -19.3%
18 | Cc1cccc2nc(CSCc3ccco3)cn12 | -2.01%
19 | C/C(=N\NC(=O)c1ccc(N(C)C)cc1)c1ccc(C)c(C)c1 | -14.5%

Row | Structure (SMILES) | hERG current change (%, negative = inhibition) at 10uM
20 | COc1cccc(CNCCc2c[nH]c3ccccc23)c1OCc1ccccc1.Cl | -47%
21 | COc1ccc(S(=O)(=O)N2CCCC2CNC(=O)C(=O)NCc2ccc(C)cc2)cc1 (stereo not drawn) | -29.6%
22 | Cc1ccc(CNC(=O)C2CCC(=O)N(Cc3ccc(Cl)cc3)C2)cc1F (stereo not drawn) | -63.6%
23 | COc1ccc(N2C(=O)CC(N3CCN(c4ccccc4)CC3)C2=O)cc1 (stereo not drawn) | 8.93%
24 | NC(=O)C1=C[C@H](C2CCCCC2)C[C@H](OCc2ccc(CO)cc2)O1 | 2.51%
25 | CN(C)c1ccc(C=NCCC2(c3ccccc3)CCOC(C)(C)C2)cc1 (stereo not drawn) | 15.3%
26 | CCOC(=O)C1(CCCc2ccccc2)CCN(S(=O)(=O)N(C)C)CC1 | -4.73%
27 | CC1CCCC(C)N1CC(O)COc1c(F)cc(Br)cc1F.Cl (stereo not drawn) | -57.7%
28 | CCC(=O)N1CCc2cc(S(=O)(=O)N3CCN(C(=O)c4ccco4)CC3)ccc21 | -21.8%
29 | Cc1cc(C(=O)Nn2c(-c3ccncc3)nc3ccccc3c2=O)ccc1[N+](=O)[O-] | 31.8%
30 | COc1ccc(CNC(=O)COC(=O)c2ccc3ncsc3c2)cc1OC | 14.5%
31 | COc1ccc(C2C3(C#N)C(N)=NC(OC)(OC)C23C#N)cc1 (stereo not drawn) | -53.4%
32 | COCC(C)NCc1cccc2ccccc12.O=C(O)C(=O)O (stereo not drawn) | -0.173%
33 | N#CCSc1nc2ccccc2c(=O)n1CCCC(=O)NCC1CCCO1 (stereo not drawn) | -12.4%
34 | Clc1ccccc1Cn1c(/C=C/c2ccco2)nc2ccccc21 | 13.5%
35 | N#CCCN1CCN(C(=S)c2ccc(-c3ccc(Cl)c(Cl)c3)o2)CC1 | -14.1%
36 | CC(C)(C)c1ccc(C(=O)NNC(=O)C(=O)N2CCCCC2)cc1 | 14.3%
37 | CCOc1ccccc1N1CC(C(=O)N(Cc2nnc(-c3ccccc3Cl)o2)C2CC2)CC1=O (stereo not drawn) | -16.8%
38 | CC(C)(C)NC(=O)C(c1ccc(F)cc1)N(Cc1ccccc1Cl)C(=O)c1ccn[nH]1 (stereo not drawn) | 25.6%

Row | Structure (SMILES) | hERG current change (%, negative = inhibition) at 10uM
39 | C/C=C(/C)C(=O)OC1c2c(ccc3ccc(=O)oc23)OC(C)(C)C1OC(C)=O (stereo not drawn) | -71.8%
40 | CC1(c2ccccc2)NC(=S)N2C1NC(=S)N2c1ccccc1 (stereo not drawn) | 10.2%
41 | COc1ccccc1N1CCN(Cc2ccc3c(c2)OCO3)CC1 | -20.1%
42 | CC1CCCCN1Cc1c(O)ccc2c(=O)c(-c3nc4ccccc4s3)coc12 (stereo not drawn) | -48%
43 | Fc1ccccc1Cc1noc(CN2CCN(C/C=C/c3ccccc3)CC2)n1 | -74%
44 | Cc1cc(C[n+]2cc(Cl)ccc2N)c2ncccc2c1.[Br-] | -48.1%
45 | CCCCn1c(=N)n(CC(O)c2ccccc2)c2ccccc21.Cl (stereo not drawn) | -64.9%
46 | CC1CCCCC1NC(=O)COC(=O)/C=C/c1ccco1 (stereo not drawn) | -1.9%
47 | CCn1nc(C(=O)N2CCN(Cc3ccc4c(c3)OCO4)CC2)c2ccccc2c1=O | -52.1%
48 | CCN(CC(=O)NCc1ccc(Cl)cc1)C(=O)c1ccc2cc(OC)ccc2c1 | 3.72%
49 | COc1cc2nc(SCC(=O)c3ccc(Br)cc3)n3nc(C)nc3c2cc1OC | -17.7%
50 | CC(=O)Oc1c(Cl)c(N2CCOCC2)c(OC(C)=O)c2ccccc12 | -25.2%
51 | OC(COCc1ccccc1)CN1CCN(c2ccccc2)CC1 (stereo not drawn) | -45.2%
52 | Cc1cccc(CN2CCC(n3nccc3NC(=O)CCCc3ccccc3)CC2)n1 | -20.2%
53 | O=C(Nc1cccc(F)c1)N1CCN(C/C=C/c2ccccc2)CC1 | -59%
54 | O=C(c1ccc2ccccc2c1)N1CCN(c2ccccn2)CC1 | -20%
55 | COc1cccc(CNC(=O)c2nnn(CC(=O)Nc3ccc(Br)cc3)c2N)c1 | 17.5%
56 | CC(C(=O)Nc1cccc(S(=O)(=O)N2CCOCC2)c1)N1CCN(C)CC1 (stereo not drawn) | -5.23%
57 | CCOC(=O)C1(CCOc2ccccc2)CCN(Cc2ccc(C)s2)CC1 | -89.8%

Source: publication PMC4336329 (PLoS ONE, 2015)
